This note sets out measurements from PubChem BioAssay AID488969 (Vanderbilt High Throughput Screening Facility, 2010).

Over roughly 110,000 compounds, “z-score” has its median near -0.1; the highest 2% begin near 2. What follows is part of a selection rich in the highest values, with near analogues and random picks from the rest. Calls of active or inactive are those of the source.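 Rule for the calls: active = z-score in the third read window above 3 or below -3; inactive = the rest.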

The target in the experiment is Metabotropic glutamate receptor 8 (Rattus norvegicus) (UniProt P70579). Briefly: rat mGluR8 modulators via GIRK flux, primary screen, cell-based, thallium flux, HTS (AID 488969). The conditions noted are these: HEK293 rat mGluR8, GIRK (G protein-gated inwardly rectifying potassium channel) thallium flux, FluoZin2; at 10 µM; stronger effect = higher value; submaximal glutamate (EC20) added with thallium.
Sequence of Metabotropic glutamate receptor 8 (Rattus norvegicus) (P70579 whole entry, looked up): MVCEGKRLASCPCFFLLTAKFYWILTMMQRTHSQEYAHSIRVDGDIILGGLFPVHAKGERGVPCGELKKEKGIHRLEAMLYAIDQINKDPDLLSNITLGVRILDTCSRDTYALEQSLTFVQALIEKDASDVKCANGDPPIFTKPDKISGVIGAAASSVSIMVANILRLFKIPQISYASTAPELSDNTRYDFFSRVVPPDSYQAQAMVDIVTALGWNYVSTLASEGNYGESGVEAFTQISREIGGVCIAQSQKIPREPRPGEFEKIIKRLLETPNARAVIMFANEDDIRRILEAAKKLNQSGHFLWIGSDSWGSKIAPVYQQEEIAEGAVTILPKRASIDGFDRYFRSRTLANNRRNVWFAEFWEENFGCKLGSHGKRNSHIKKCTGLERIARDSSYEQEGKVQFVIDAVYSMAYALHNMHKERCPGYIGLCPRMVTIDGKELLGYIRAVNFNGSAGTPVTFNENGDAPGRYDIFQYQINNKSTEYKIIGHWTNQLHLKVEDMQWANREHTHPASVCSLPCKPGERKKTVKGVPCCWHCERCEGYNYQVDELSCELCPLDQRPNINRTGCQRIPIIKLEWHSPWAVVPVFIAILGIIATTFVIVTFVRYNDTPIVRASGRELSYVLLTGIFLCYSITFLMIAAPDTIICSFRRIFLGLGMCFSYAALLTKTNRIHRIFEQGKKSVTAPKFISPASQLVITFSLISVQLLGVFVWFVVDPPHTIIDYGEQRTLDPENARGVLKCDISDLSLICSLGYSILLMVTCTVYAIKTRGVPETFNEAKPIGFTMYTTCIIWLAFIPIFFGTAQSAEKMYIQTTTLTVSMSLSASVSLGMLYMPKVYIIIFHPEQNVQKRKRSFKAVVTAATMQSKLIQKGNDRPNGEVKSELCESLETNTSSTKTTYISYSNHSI
Turning to `CCc1ccc(CNc2ccc(N3CCN(C(C)=O)CC3)cc2)cc1`, the z-score came to 0.968.
For `CC1CCN(c2ccc(NC(=S)NC(=O)c3ccco3)cc2)CC1`, the z-score is 4.93 (active).
Regarding `COc1ccc(CNC(=O)Cc2csc(Nc3nc(=S)[nH]c4ccccc34)n2)cc1`, the z-score is 8.83 (active).
`Cc1ccc(-c2ccc(C(=O)O)[nH]2)cc1`: the z-score came out at 2.4.
As for `Cc1cc(C(=O)NCC(=O)OCC(=O)N(C(C)C)C(C)C)ccc1[N+](=O)[O-]`, the z-score amounted to -0.0582.
The molecule `OCCNCCCCOc1ccc(F)cc1` came in with a z-score of 0.17.
In the case of `CC(=O)Nc1nc(-c2ccccc2)c(-c2ccccc2)o1`, the z-score is -0.185.
Molecule `CC(=O)c1cccc(NC(=O)CSc2nnc(-c3cccnc3)o2)c1` gave a z-score of 0.059.
`C=CCn1c(SCC(=O)NC)nc2sc3c(c2c1=O)CCC3` showed a z-score of -0.523.
As for `CCCn1cc(NC(=O)c2cc(-c3ccccc3)on2)cn1`, the figure is 13 (active); as for `Cc1ccc(/C=N/n2c(-c3ccco3)n[nH]c2=S)s1`, 0.259; as for `C/C=C/COC(=O)c1[nH]c2c(c1C)C(=O)CC(c1ccco1)C2` (stereo unspecified), -0.237.
For the molecule `CCOc1ccc(C(=O)CN2CCN(S(=O)(=O)c3ccc(OC)cc3)CC2)cc1`, the z-score is -0.414.
With `COc1ccc(Cn2nnnc2C(c2ccncc2)N2CCOCC2)cc1` (stereo unspecified), the z-score worked out at 0.39.
The figure for `CCOC(=O)c1c(C)[nH]c(C(=O)COC(=O)CNC(=O)c2ccc(Br)cc2)c1C` is -0.279; for `COC(=O)c1sccc1NC(=O)COc1ccc(Cl)cc1Cl` it is -0.26.
`Cc1cccc(CN2C(=O)N/C(=C/c3ccc(C)s3)C2=O)c1` had a z-score of -0.147.
On to `Cn1ccc(C(=O)N2CCCc3ccccc32)n1`, for which the z-score was -0.0997.
The molecule `CC(=O)C1=C(C)NC(SCC(=O)c2ccccc2)=C(C#N)C1c1ccco1` (stereo unspecified) displayed a z-score of -1.16.
The figure for `CCCn1c(SCC(=O)N2CCCc3ccccc32)nnc1-c1ccccn1` is -0.0622; for `CC(C)NC(=S)NC(=O)/C=C/c1cccc2ccccc12` it is 0.214.
The figure for `CCc1ccc(C(=O)N2CCCC2)s1` is 0.0133; for `O=C1C2C3C=CC([C@@H]2C(=O)N1c1nccs1)C31CC1` (stereo partly specified) it is -0.0608.
As for `S=C(NCCc1ccccc1)N/N=C/c1cccc(Cl)c1Cl`, the figure is 2.63; as for `CCOc1cc(-c2noc(-c3cccnc3)n2)ccc1OC`, 3.79 (active); as for `COc1ccccc1C(=O)NNC(=S)NC(=O)c1sc2ccccc2c1Cl`, 4.01 (active).
`Cc1ccccc1NC(=O)CNc1ccc(Cl)c(C(F)(F)F)c1` yielded a z-score of -0.365.
As for `COc1ccc(C2NC(=O)c3n[nH]c(C)c32)c(OC)c1` (stereo unspecified), the figure is 0.447; as for `CCOc1ccc(CCNC(=O)CN2CCN(Cc3ccccc3F)C2=O)cc1OCC`, 0.219; as for `CCOC(=O)Cc1csc(NC(=S)NC(=O)c2ccc([N+](=O)[O-])cc2)n1`, 1.72.
Consider `CC1(C)Cc2nc(N3CCOCC3)c(C#N)cc2CO1`, for which the z-score worked out at -0.0959.
